Sampled rows, rich in hits. Any-hit rate of the full collection: about 1.5%.
FEN1 inhibitor = inhibitors of human flap endonuclease 1. Potency, µM (series often up to 114 µM), usual class: inhibitors. Recombinant FEN1 flap cleavage, fluorescence, 15 min. 0.35% of 390,000 active; further: nearly all actives have a fitted effect of over 65% in size
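Potency values derive from four-parameter Hill fits of normalized qHTS data. The reaction used 10 nM FEN1 preincubated 15 min at room temperature with compound, then 50 nM DNA substrate, read at 0 and 15 min.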
BLM helicase inh = inhibitors of human Bloom syndrome helicase BLM; AID 2528; Potency, µM (top dose mostly 56.1 µM), hits mostly inhibitors; 0.2% of 350,000 active; P54132; recombinant BLM DNA unwinding, fluorescence dequenching; further: nearly all actives have a fitted effect of over 35% in size
RECQ1 inh-1 = RECQ1 (human) helicase inhibition; P46063; RECQ1 DNA unwinding, red fluorescence kinetic read; Potency, µM (top dose mostly 57.3 µM), most hits filed as inhibitors; 0.54% of 240,000 active; further: nearly all actives have a fitted effect of over 30% in size
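RECQ1T1 50 nM; forked duplex (20 bp + 30-nt ss tails) 200 nM, ATP 2 mM final; pH 8.0, 2 mM MgCl2, 2.5 ug/ml poly(dI-dC); 15 min compound preincubation; discontinuous kinetic read over 2 h at RT.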
APEX1 inh = inhibitors of human APE1 endonuclease; recombinant APE1, TAMRA/BHQ-2 abasic DNA cleavage fluorescence; AID 2517; Potency, µM (series often up to 65.8 µM), usual class: inhibitors; 0.35% of 350,000 active; P27695; further: nearly all actives have a fitted effect of over 55% in size
Target sequence (P27695 whole entry, looked up): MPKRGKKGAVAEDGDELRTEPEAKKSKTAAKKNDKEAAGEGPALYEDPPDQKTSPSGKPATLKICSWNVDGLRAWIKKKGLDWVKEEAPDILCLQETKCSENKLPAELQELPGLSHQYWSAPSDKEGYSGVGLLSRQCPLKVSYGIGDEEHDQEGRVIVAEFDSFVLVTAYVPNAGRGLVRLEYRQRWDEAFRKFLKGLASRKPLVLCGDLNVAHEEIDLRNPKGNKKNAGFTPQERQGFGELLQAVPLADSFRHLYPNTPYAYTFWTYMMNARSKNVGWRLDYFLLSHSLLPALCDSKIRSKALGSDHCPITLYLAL
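APE1 at 0.75 nM preincubated 15 min at room temperature with compound. Reaction then started with 50 nM double-stranded THF-abasic substrate labelled with TAMRA/BHQ-2, and 525/598 nm fluorescence read kinetically. Activity taken as third-minus-first read difference, normalized to DMSO and NSC13755 controls.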
WRN inhibitor = WRN helicase (human) inhibition. 0.46% of 360,000 active. Q14191. Potency, µM (series often up to 114 µM), usual class: inhibitors. WRN helicase unwinding, fluorescent forked duplex, kinetic. AID 651768; further: nearly all actives have a fitted effect of over 55% in size
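Screening of the MLSMR collection measured strand separation of a quenched forked DNA duplex (100 nM) by 20 nM WRN with 2 mM ATP, all final. Compounds were preincubated with enzyme 15 min at room temperature.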
PI5P4Ka inh = inhibitors of human PI5P4K alpha; AID 652105; P48426; max response, %; 1.2% of 330,000 active; PI5P4Kalpha enzyme, ADP-Glo luminescence, 60 min; active compounds read low; active means max response of -50% or lower; inconclusive means between -30% and -50%; inactive means -30% or higher; further: value at the top dose of about 77 µM
Target sequence (P48426 whole entry, looked up): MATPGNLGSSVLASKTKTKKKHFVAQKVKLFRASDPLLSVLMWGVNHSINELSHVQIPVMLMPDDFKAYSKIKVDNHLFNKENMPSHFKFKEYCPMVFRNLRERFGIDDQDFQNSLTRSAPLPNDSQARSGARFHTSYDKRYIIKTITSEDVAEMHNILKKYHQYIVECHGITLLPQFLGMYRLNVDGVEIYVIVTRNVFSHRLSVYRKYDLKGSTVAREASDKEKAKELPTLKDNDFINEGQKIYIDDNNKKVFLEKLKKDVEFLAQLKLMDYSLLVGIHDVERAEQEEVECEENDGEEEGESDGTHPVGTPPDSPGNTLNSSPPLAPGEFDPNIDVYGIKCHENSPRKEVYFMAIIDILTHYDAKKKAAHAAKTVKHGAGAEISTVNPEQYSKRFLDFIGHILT
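Enzyme plus substrate dispensed, test compounds pinned in, then ATP (5 microM final) added. After 60 min at RT, ADP-Glo reagent 1 for 45 min and reagent 2 for 30 min preceded luminescence imaging.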
RECQ1 inh conf = confirmation of human RECQ1 helicase inhibitors; AID 2708; Potency, µM (series often up to 229 µM), actives largely listed as inhibitors; 28% of 610 active; shares compounds with RECQ1 inh-1; RECQ1 helicase DNA unwinding, fluorescence; further: nearly all actives have a fitted effect of over 45% in size
ADP FP counter = displaces ADP in a fluorescence polarization counter-screen for RECQ1 hits. shares compounds with RECQ1 inh-1. ADP fluorescence polarization displacement counterscreen. Potency, µM (doses to about 228 µM), usual class: inhibitors. 27% of 530 active. AID 2711; further: nearly all actives have a fitted effect of over 45% in size
RECQ1 inh-2 = confirmation of human RECQ1 helicase inhibitors; shares compounds with RECQ1 inh-1; Potency, µM (doses to about 119 µM), hits mostly inhibitors; AID 504841; 15% of 1,100 active; recombinant RECQ1 DNA unwinding, red fluorescence; further: nearly all actives have a fitted effect of over 50% in size
A number is an active result; - = inactive; ? = inconclusive; . = no result given; [ ] = dose if it differs, or a comment. Unless noted, the call rests on the fitted dose curve; in most records, active means well fitted curve in the direction sought with a large enough effect; inconclusive means small, poorly fitted or top-dose-only effect, or another doubt; inactive means no such curve, though single readings can be large; an effect the other way counts as inactive or inconclusive.

SMILES | FEN1 inhibitor | BLM helicase inh | RECQ1 inh-1 | APEX1 inh | WRN inhibitor | PI5P4Ka inh | RECQ1 inh-2 | others
COc1ccc(/C(C)=N/Nc2ccc(C(=O)O)cc2)cc1OC | - | - | - | - | - | - | .
CCCCOC(=O)CSC1=C(C#N)C(c2ccccc2OC)C(C#N)C(=O)N1 (configuration not stated) | - | - | 14.1µM | - | - | - | ?
COc1cc(-c2nc3n(n2)C(c2ccncc2)C2=C(CCCC2=O)N3)cc(OC)c1OC (configuration not stated) | - | - | 28µM | - | - | - | -
Cc1ccc(-n2c(=O)c(C#N)cc3c(=O)n4ccccc4nc32)cc1 | - | - | 35µM | ? | - | - | -
COC(=O)c1ccc(-c2csc(NC(=O)c3ccc(S(=O)(=O)N4CCc5ccccc5C4)cc3)n2)cc1 | - | - | - | - | - | - | . | RECQ1 inh conf=-;ADP FP counter=-
CN1/C(=C\C(=O)COC(=O)c2ccc(O)c(O)c2)C(C)(C)c2ccccc21 | - | - | 25.1µM | - | ? | - | 39.8µM
N#CC1=C(N)OC2=C(CC/C2=C\c2ccccc2Cl)C1c1ccccc1Cl (configuration not stated) | - | - | - | - | - | - | .
CC1CCN(S(=O)(=O)c2ccc(NC(=O)N3c4ccccc4Sc4ccccc43)cc2)CC1 | - | - | - | - | - | . | . | RECQ1 inh conf=-;ADP FP counter=-
O=C(CSc1ncnc2scc(-c3ccccc3)c12)N1CCN(Cc2ccc3c(c2)OCO3)CC1 | - | - | 13µM | - | - | ? | - | RECQ1 inh conf=?
COc1cc(S(=O)(=O)Nc2ccc(C)cc2)ccc1N=Cc1c(C)c(C#N)c(=O)n(C)c1O | - | - | - | - | - | - | .
Cc1c(CC(=O)NCCc2ccccc2F)c(=O)oc2c(C)c3occ(C(C)(C)C)c3cc12 | - | - | . | . | . | . | .
COc1ccc(C2c3c(n(C)c4ccccc34)C(=O)N2CC(=O)Nc2cc(Cl)ccc2C)cc1 (configuration not stated) | - | - | . | . | . | . | .
Cc1noc(C)c1COc1ccc(C(=O)Nc2cccnc2)cc1 | - | - | 0.891µM | - | - | - | - | RECQ1 inh conf=56.2µM;ADP FP counter=126µM
O=Cc1ccc(O)c(O)c1 | - | - | - | - | - | - | .
CCN(C/C=C/C#CC(C)(C)C)Cc1cccc(OCc2cc(-c3ccsc3)cs2)c1 | . | - | - | - | . | . | .
CCOc1ccc(NS(=O)(=O)c2ccc(N)cc2)cc1 | - | - | - | - | - | . | .
O=C(CCCN1C(=O)/C(=C\c2cccs2)SC1=S)NNC(=O)c1cccnc1 | - | - | 2.8µM | - | - | - | . | RECQ1 inh conf=?;ADP FP counter=-
Cc1ccc(SCC(=O)Nc2cccc(C)c2)cc1 | - | - | 25µM | - | - | - | -
CN1CC[C@H](c2c(O)cc(O)c3c(=O)cc(-c4ccccc4Cl)oc23)[C@@H](O)C1 | - | . | . | . | . | . | .
CCOC(=O)C(Oc1ccc2c(-c3ccccc3)cc(=O)oc2c1)c1ccccc1 (configuration not stated) | - | - | ? | - | - | - | -
c1ccc2c(c1)CCN(C1=Nc3cccc4cccc1c34)C2 | ? | - | 13µM | ? | - | - | - | RECQ1 inh conf=-
COc1ccc2cc1Oc1ccc(cc1)CC1c3cc(c(OC)cc3CCN1C)Oc1c(OC)c(OC)c(OC)c3c1C(C2)N(C)CC3 (configuration not stated) | . | - | - | ? | . | . | .
COc1ccc(Cl)cc1NC(=O)c1c(NCc2cccs2)sc2c1CCCC2 | - | - | . | . | . | . | .
CC(=O)Nc1ccc(S(=O)(=O)N2CCC(n3c(C(F)(F)F)nc4cccnc43)CC2)cc1 | - | - | . | . | . | . | .
Cc1ccc2nc(-c3c[nH]c4ccccc34)c(Nc3ccccc3)n2c1 | - | - | . | . | . | . | .
SMILES | FEN1 inhibitor | BLM helicase inh | RECQ1 inh-1 | APEX1 inh | WRN inhibitor | PI5P4Ka inh | RECQ1 inh-2 | others
COc1cccc(-c2nnc(SC(C(=O)c3c[nH]c4ccccc34)c3ccccc3)n2C)c1 (configuration not stated) | - | - | - | - | - | - | . | RECQ1 inh conf=-;ADP FP counter=-
CCSc1ccccc1C(=O)Nc1ccc(-c2nc3ccccc3s2)c(O)c1 | - | - | . | . | . | . | .
CCOC(=O)C1CCCNC1=O (configuration not stated) | - | - | - | - | - | - | .
Cc1ccc(Cn2c(=S)[nH]c3ccc(N4CCOCC4)cc3c2=O)o1 | ? | - | 17.8µM | ? | ? | . | . | RECQ1 inh conf=?;ADP FP counter=50.1µM
O=C(Cn1c(=O)oc2cc(S(=O)(=O)NC3CCCC3)ccc21)Nc1ccc(F)c(F)c1 | - | - | . | . | . | . | .
Cc1ccc(Nc2cc(=O)[nH]c(=O)[nH]2)cc1C | - | - | - | - | - | - | .
CCOC(=O)c1c(NC(=O)/C=C/C(=O)O)sc(C)c1-c1ccc(C(C)(C)C)cc1 | - | - | ? | - | - | - | 50.1µM
COc1ccc(NC(=O)c2cc(=O)c3cc(C)cc(C)c3o2)cc1 | - | - | . | . | . | . | .
Cc1cc(C(F)(F)F)n2[nH]c(=O)c(N=Nc3ccccc3)c2n1 | - | - | 10µM | - | -[11.6 µM] | - | . | RECQ1 inh conf=-;ADP FP counter=-
Cn1cnc([N+](=O)[O-])c1NC(C)(C)C | - | - | - | - | - | - | .
NS(=O)(=O)c1ccc(-c2ccc(/C=C3\SC(=S)N(C4CCS(=O)(=O)C4)C3=O)o2)cc1 (configuration not stated) | - | - | - | - | - | - | .
O=C(CCC(=O)c1ccc(Cl)s1)Nc1ncccc1O | - | . | . | - | - | ? | .
Cc1oc(C)c2c(=O)ccc3c(c12)OC(N)=C(C#N)C3c1ccccc1Cl (configuration not stated) | - | ? | ? | - | - | ? | -
CCOc1ccc(-c2cn3c(n2)sc2cc(C(=O)NCCc4ccc(OC)c(OC)c4)ccc23)cc1 | - | - | . | . | . | . | .
O=C(NCCCCC(NC(=O)c1ccc([N+](=O)[O-])cc1)C(=O)O)c1ccc([N+](=O)[O-])cc1 (configuration not stated) | - | - | - | - | - | - | . | RECQ1 inh conf=-;ADP FP counter=-
Cc1cc(N2C(=O)C(O)=C(C(=O)c3cc4ccccc4o3)C2c2ccc([N+](=O)[O-])cc2)no1 (configuration not stated) | - | - | . | - | - | ? | .
O=C(CSc1nnc(-c2ccco2)c(-c2ccco2)n1)Nc1ccccc1 | ? | 14.1µM | 10µM | 14.1µM | 35.5µM | -84.2 | -
CCCNC(=O)c1cnc2sc(N3CCCCCC3)nn2c1=O | - | - | . | . | . | . | .
Cc1cc(C)c(NC(=O)CSc2nnc3[nH]c(=O)cc(C)n23)c(C)c1 | - | - | . | . | . | . | .
O=C(NCc1n[nH]c(=S)n1-c1cccc(C(F)(F)F)c1)c1ccc(S(=O)(=O)N2CCCCC2)cc1 | - | - | . | - | - | - | .
